From PubChem
TRHR PAM: allosterically enhances the human TRH receptor. P34981. TRHR cells, fluo-8 calcium fluorescence, EC20 TRH enhancement. enhancement, % at 2 µM. hit rate 0.66% among 360,000. AID 493056; in the data active means enhancement above about 30%; further: 0% is about no effect
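Enhancer read-out: after compound pinning and an initial kinetic agonist-mode read, an EC20 of TRH (10 nM final) was injected and fluo-8 calcium signal (Ex 480/Em 530) followed at 1 s/cycle for 100 cycles in TRHR-expressing cells.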
TRHR agonist: TRH receptor (human) agonism. activation, % at 2 µM. P34981. TRHR cells, calcium flux fluo-8, FDSS agonist mode. AID 493084. hit rate 0.18% among 360,000; further: 0% is about no effect
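TRHR-expressing cells, plated overnight in medium with 10% serum, were loaded with fluo-8 calcium dye at room temperature. After a 10 s baseline, library compound was pin-added and calcium release was recorded kinetically (ex 480/em 530) as agonist response.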
D1 antag: blocks dopamine activation of the human D1 receptor; HEK293 TREx D1 cells, calcium flux, dopamine EC80; active compounds read low; activity change, negative = inhibition, % at 10 µM; hit rate 3.2% among 360,000; AID 504652; in the data active means activity change below about -30%; further: on the % scale 0 is the no-effect control and ±100 the full control effect
Target sequence (P21728 whole entry, looked up): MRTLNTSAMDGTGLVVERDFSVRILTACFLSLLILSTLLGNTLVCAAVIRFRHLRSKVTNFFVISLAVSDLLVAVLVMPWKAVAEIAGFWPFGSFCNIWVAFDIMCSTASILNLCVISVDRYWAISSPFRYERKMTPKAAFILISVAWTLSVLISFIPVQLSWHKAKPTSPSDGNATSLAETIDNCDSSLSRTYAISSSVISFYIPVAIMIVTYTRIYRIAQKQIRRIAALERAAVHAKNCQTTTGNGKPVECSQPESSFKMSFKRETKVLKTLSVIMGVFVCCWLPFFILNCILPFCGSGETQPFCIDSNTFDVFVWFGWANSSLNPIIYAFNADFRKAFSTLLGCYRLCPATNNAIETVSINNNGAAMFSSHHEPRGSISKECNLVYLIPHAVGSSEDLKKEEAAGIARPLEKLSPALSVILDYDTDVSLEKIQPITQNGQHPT
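Cells carrying a force-coupled, tetracycline-inducible human D1 receptor report calcium flux. Each well gets a 10 s baseline, compound with 180 s monitoring, then an EC80 dopamine stimulus with a second 180 s kinetic read.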
D1 ag: agonists of human D1 dopamine receptor. P21728. HEK293 T-REx D1 cells, calcium flux, agonist mode. activation, % at 2 µM. hit rate 1% among 360,000; further: 0% is about no effect
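Tetracycline-induced HEK293 TREx D1 cells, force-coupled to calcium signalling, were dye-loaded with a no-wash calcium kit. Compound was pin-added after a 10 s baseline. Fluorescence was read kinetically at 1 cycle/s for 180 s, with calcium rises flagged as agonism.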
D1 PAM: potentiators of human D1 dopamine receptor; HEK293 TREx D1 cells, calcium flux, dopamine EC20 potentiation; potentiation, % at 10 µM; hit rate 0.036% among 360,000; AID 504651; in the data active means potentiation above about 30%; further: 0% is about no effect
Starred values were filed as active, the others as inactive; . = not tested or not shown. Only some compounds are listed: those with a hit (about 4.7% of all), similar ones and a draw of the others. Unless noted, no stated cut-off is given here; in the data, active means activation above about 30%; inactive means the rest.

SMILES	TRHR PAM	TRHR agonist	D1 antag	D1 ag	D1 PAM
CCc1ccccc1OCC(=O)Nc1cccc(S(=O)(=O)N2CCCC2)c1	-6	0	-30*	13	2
COc1ccc(N=C2NC(=O)C(CO)(CO)S2)cc1	9	0	-51*	2	-10
Cc1[nH]c(=S)c(C#N)c(C)c1Cc1ccc(Cl)cc1Cl	-1	0	-51*	0	-5
CCOC(=O)c1ccc(CN(Cc2ccc(Cl)cc2Cl)S(=O)(=O)c2ccc(F)c(C)c2)cc1	-6	4	-32*	45*	0
O=C(C1=C[C@@H](c2coc3ccccc3c2=O)C[C@@H](OCc2ccc(CO)cc2)O1)N1CCOCC1	-6	0	-17	-6	0
CN(CCNC(=O)c1ccc(CS(=O)(=O)c2c(Cl)cccc2Cl)o1)CCc1ccccc1	0	0	-56*	5	-13
CCOCCNC(=O)c1ccccc1C(=O)NCCOCC	-3	0	-8	1	-3
CCc1ccc(C2c3c(-c4ccccc4O)n[nH]c3C(=O)N2Cc2cccnc2)cc1 (stereo not drawn)	-1	-1	11	0	5
CC(C)NC(=O)NC(=O)COC(=O)/C=C/c1ccc2c(c1)OCO2	9	0	-30*	1	-1
CN1C(=O)/C(=C\c2cccc(OCc3ccccc3)c2)SC1=S	4	1	-34*	1	-3
Cc1ccc(CSc2ncc(Cl)c(C(=O)Oc3ccc(F)cc3)n2)cc1	-1	0	-2	2	1
Cc1ccnc(SCC(=O)N2CCc3ccccc3C2)n1	-3	0	-4	1	5
CC(C)Cn1cc(C(=O)N2CCN(c3cccc(Cl)c3)CC2)c2c3ccccc3n(C)c2c1=O	7	2	2	6	2
Cc1ccc(S(=O)(=O)N2CCCCC2)cc1NC(=O)CSc1nccn1C	1	0	-1	1	2
COc1ccc(OC)c(CNC(=O)c2ccccc2NC(=O)c2nsc3ccccc23)c1	-3	1	-3	0	-4
O=c1[nH]c2ccccc2cc1CN(CC1CCCO1)S(=O)(=O)c1ccccc1 (stereo not drawn)	-20	0	-35*	-1	-7
O=C(Cc1ccc(Br)cc1)Nc1ncc([N+](=O)[O-])s1	7	7	-25	21	-2
O=C(O)CSc1nnc(NC(=O)CN2CCOCC2)s1	-4	0	4	2	-3
Cc1cc2c(s1)c1cnn(Cc3ccc(F)cc3)c(=O)c1n2C	2	0	3	0	-4
CCCCN1C(=O)/C(=C/C=C2\Oc3ccccc3N2CC)SC1=S	4	98*	-30	393*	-6
OCCOCCNc1ncnc2c1cnn2-c1ccccc1	23	0	-45*	0	-9
C/C(=N\NC(=S)NCC(C)(C)C)c1cc(F)cc(F)c1O	7	1	-85*	22	-11
O=C(Nc1ccc(F)cc1)c1cncs1	-1	0	-4	2	-10
COc1ccc(OCCCC(=O)Nc2cccc(C(C)=O)c2)cc1	0	-1	-47*	9	-5
CN(C)c1nc(N(C)C)n(C(=O)c2ccc(F)cc2)n1	-4	0	-33*	4	-4
SMILES	TRHR PAM	TRHR agonist	D1 antag	D1 ag	D1 PAM
CCOc1ccc(N(CC(=O)Nc2ccc3c(c2)OCO3)S(=O)(=O)c2ccccc2)cc1	13	0	-46*	2	-2
CC1CCN(S(=O)(=O)c2ccc3c(c2)oc(=O)n3CC(=O)N2CCc3ccccc3C2)CC1	-4	0	-65*	0	.
COc1ccc(/C=C/C(=O)OCC(=O)Nc2cc(S(=O)(=O)N(C)C)ccc2Cl)cc1	-2	0	-34*	8	-11
c1ccc(-c2c(-c3ccccc3)n(Cc3ccco3)c3ncnc(NCCCn4ccnc4)c23)cc1	8	-1	1	52*	7
CCc1ccc(NC(=O)Cn2c(=O)n(CCC(=O)N3CCc4ccccc4C3)c(=O)c3ccccc32)cc1	5	1	-31*	-1	-1
Cc1cccc(OCC(=O)Nc2cc(Cl)ccc2-n2cncn2)c1C	21	1	-19	2	-5
COc1ccccc1C(=O)Nc1ccc(C(=O)N2CCCC2)cc1	-4	0	-71*	-3	-10
CN(C(=O)COC(=O)CSc1ccc(C(N)=O)cc1[N+](=O)[O-])C1CCCCC1	10	0	-27	2	-2
